This passage reports growth results from PubChem BioAssay (NCI).

Molecules are shown by their SMILES. The panel holds about 83,000 compounds, 20% with a hit somewhere; the sample as a whole holds those more often.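 For each line, cells grew in 96-well plates with the test compound present at a single concentration for 48 hours.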 A number with no mark means an inactive call. Active and inactive are the calls of the source. How the source made its calls: active means growth percent below 10; inactive means the rest.

The first test deals with SNB-75 CNS. Briefly: NCI-60 one-dose screen, 48 h (100 = growth as untreated, 0 = no growth, -100 = all killed). Particulars: 10 µM.
On to `COc1cc2c3c(n(CCCNC(C)C)c(=O)c2cc1OC)-c1nc2c(cc1C3=O)OCO2`, for which the growth was 78.6%.
On the same count and under the same terms, with `COc1ccc2cc([C@H](C)C(=O)NCc3ccccc3)ccc2c1` the figure was 6.97% (active); with `O=C(Cn1nc(-c2ccccc2)ccc1=O)NNC(=S)NC1CCCCC1`, 96.6%.
Same read-out and setting: with `CN1CCCN(Cc2ccc(C(=O)Nc3cccc(Nc4ccc5cc(O)ccc5n4)c3)cc2C(F)(F)F)CC1` the figure was 32.2%.
Consider `O=C1Nc2cc(Cl)ccc2/C1=C/c1cccc(OCc2ccccc2)c1`, for which the growth is 16.8%.
Same read-out and setting: with `C/C(=C\CC/C=C(\C)CC/C=C(\C)CC[C@@H](O)C(C)(C)O)CC/C=C(\C)CC[C@@H](O)C(C)(C)O` the figure was 70.2%; with `O=C(c1ccc([N+](=O)[O-])c([N+](=O)[O-])c1O)n1[nH]c(=O)c2ccccc2c1=O`, 93.5%; with `O=C(O)CCCCCCCCCCN1C(=O)/C(=C/c2cnc(-c3ccc(Cl)cc3)s2)SC1=S`, 73.3%.
For the molecule `O=C1Nc2ccc(F)cc2/C1=C/c1cccc(OCc2ccccc2)c1`, the growth is 66.2%.
On the same count and under the same terms, with `COc1ccc(-c2nc(S(=O)(=O)c3ccccc3)c(S(C)(=O)=O)o2)cc1` the figure was 77.1%; with `COc1ccc(C(=O)NC(=S)N2CCN(c3ncnc4c3cnn4-c3ccccc3)CC2)cc1`, 31.7%; with `C=CC(=O)Nc1nc(-c2cccc(NS(=O)(=O)c3cccc4c(N(C)C)cccc34)c2)cs1`, 5.83% (active).
On the same count and under the same terms, with `Cc1cc(=O)oc2cc(OCCCCOc3ccc(/C=C/C(=O)Nc4cccc(Cl)c4)cc3)ccc12` the figure was 87.7%; with `COc1ccccc1C(=O)NNC(=O)CSc1nc2c(c(=O)[nH]1)CCCC2`, 99.3%.
On the same count and under the same terms, with `NC1=NC(c2ccccc2Cl)N=C(Nc2nn[nH]n2)N1` (centres undefined) the figure was 95.2%; with `COc1ccc2nc(Cl)c(-c3cc(-c4ccccc4)nc(=O)[nH]3)cc2c1`, 70.1%.
As for `O=c1[nH]n(C(=S)N/N=C/c2ccc(F)cc2)c(=O)c2ccccc12`, the growth is 97.4%.
The same measure, in the same setting: with `O=C(CS(=O)(=O)c1oc(-c2ccc(Cl)cc2)nc1S(=O)(=O)c1ccccc1)N1CCCC1` the figure was 55.7%; with `O=C1Nc2cc(Cl)ccc2/C1=C/c1cccc(OCc2ccc(Br)cc2F)c1`, -0.373% (active); with `Cc1nc2c(cnn2-c2ccccc2)c(=O)n1-c1ccc(NC(=O)c2ccc(F)cc2)cc1`, 64.5%.
Same read-out and setting: with `S=c1nc(-c2ccccc2)cc(-c2cc3ccccc3nc2Cl)[nH]1` the figure was 23.4%.
Same read-out and setting: with `Cc1ccc(C(=O)Nc2ccc(-n3c(C)nc4c(cnn4-c4ccccc4)c3=O)cc2)cc1` the figure was 82.8%.
With `Cc1cc(C)nc(NS(=O)(=O)c2ccc(N/C(N)=N/c3nccc(-c4cccs4)n3)cc2)n1`, the growth is 78.6%.
On the same count and under the same terms, with `COc1ccc(CN2[C@H](C(=O)NCc3ccc(C(=O)NO)cc3)Cc3c([nH]c4ccccc34)[C@H]2C2CC2)cc1` the figure was 74.5%; with `O=C1Nc2ccc(Cl)cc2/C1=C/c1cccc(OCc2ccccc2)c1`, 73.9%.
`O=C(Cn1cc(CSc2nnc3oc4ccccc4n23)nn1)Nc1ccc(Br)cc1`: the growth was -24.5% (active).
The same measure, in the same setting: with `CCN1CCN(c2ccc(NC(=O)Nc3ccc(-c4cc(C(=O)NC)c5ncccc5n4)cc3)cc2C(F)(F)F)CC1` the figure was -95% (active).
The same measure, in the same setting: with `COc1ccc(-c2nc(S(=O)(=O)c3ccc(C)cc3)c(S(=O)(=O)CC(=O)N(C)Cc3ccccc3)o2)cc1` the figure was 78.7%; with `COC[C@@H](CC(C)C)N=C1NC(=O)/C(=C/c2ccc3ncsc3c2)N1`, -4.85% (active); with `CC(C)Sc1nc(NC2CC2)c(C#N)c(-c2ccccc2)n1`, 81.3%.
The same measure, in the same setting: with `CCOC(=O)N/C(=C1/OCCN1C)[P+](c1ccccc1)(c1ccccc1)c1ccccc1` the figure was 84.3%.
`CS(=O)(=O)Nc1ccc(-c2ccc3c(c2)ncn3-c2ccc(NC(=O)Nc3ccc(Cl)c(C(F)(F)F)c3)cc2)cc1`: the growth is -42% (active).
Same read-out and setting: with `CN1CCc2c(sc3ncnc(N/N=C/c4cn(-c5ccccc5)nc4-c4ccc(Cl)cc4)c23)C1` the figure was 74.1%; with `CC1(c2ccccc2)NC(=O)N(CC(=O)Nc2ccc(C(=O)/C=C/c3ccc(Br)cc3)cc2)C1=O` (centres undefined), 41.6%.
Same read-out and setting: with `O=C(CN1CCN(c2ncnc3c2cnn3-c2ccccc2)CC1)Nc1nncs1` the figure was -75% (active).
On the same count and under the same terms, with `COc1ccc(C=CC(=O)c2ccc(-n3c(C)nc4c(cnn4-c4ccccc4)c3=O)cc2)cc1` the figure was 98.1%; with `O=C(c1ccc(-n2c(=O)[nH]c3ccccc3c2=O)cc1)N1CCOCC1`, 80.9%.

Another test concerns SNB-19 CNS. Described as above. Conditions: 10 µM.
With `COc1cc2c3c(n(CCCNC(C)C)c(=O)c2cc1OC)-c1nc2c(cc1C3=O)OCO2`, the growth was 33.2%.
For the molecule `COc1ccc2cc([C@H](C)C(=O)NCc3ccccc3)ccc2c1`, the growth was 31.7%.
Take `O=C(Cn1nc(-c2ccccc2)ccc1=O)NNC(=S)NC1CCCCC1`: the growth is 100%.
As to `CN1CCCN(Cc2ccc(C(=O)Nc3cccc(Nc4ccc5cc(O)ccc5n4)c3)cc2C(F)(F)F)CC1`, the growth is 81.1%.
Still for that read-out and setting: with `O=C1Nc2cc(Cl)ccc2/C1=C/c1cccc(OCc2ccccc2)c1` the figure was 0.636% (active).
Turning to `C/C(=C\CC/C=C(\C)CC/C=C(\C)CC[C@@H](O)C(C)(C)O)CC/C=C(\C)CC[C@@H](O)C(C)(C)O`, the growth is 61.4%.
Same read-out and setting: with `O=C(c1ccc([N+](=O)[O-])c([N+](=O)[O-])c1O)n1[nH]c(=O)c2ccccc2c1=O` the figure was 72.9%; with `O=C(O)CCCCCCCCCCN1C(=O)/C(=C/c2cnc(-c3ccc(Cl)cc3)s2)SC1=S`, 27.1%.
Same read-out and setting: with `O=C1Nc2ccc(F)cc2/C1=C/c1cccc(OCc2ccccc2)c1` the figure was 23.9%.
The same measure, in the same setting: with `COc1ccc(-c2nc(S(=O)(=O)c3ccccc3)c(S(C)(=O)=O)o2)cc1` the figure was 84.4%.
As for `COc1ccc(C(=O)NC(=S)N2CCN(c3ncnc4c3cnn4-c3ccccc3)CC2)cc1`, the growth was 10.2%.
On the same count and under the same terms, with `C=CC(=O)Nc1nc(-c2cccc(NS(=O)(=O)c3cccc4c(N(C)C)cccc34)c2)cs1` the figure was 15.6%; with `Cc1cc(=O)oc2cc(OCCCCOc3ccc(/C=C/C(=O)Nc4cccc(Cl)c4)cc3)ccc12`, 74.7%.
On the same count and under the same terms, with `COc1ccccc1C(=O)NNC(=O)CSc1nc2c(c(=O)[nH]1)CCCC2` the figure was 101%; with `NC1=NC(c2ccccc2Cl)N=C(Nc2nn[nH]n2)N1` (centres undefined), 99.6%.
On to `COc1ccc2nc(Cl)c(-c3cc(-c4ccccc4)nc(=O)[nH]3)cc2c1`, for which the growth is 31.5%.
Same read-out and setting: with `O=c1[nH]n(C(=S)N/N=C/c2ccc(F)cc2)c(=O)c2ccccc12` the figure was 47.6%; with `O=C(CS(=O)(=O)c1oc(-c2ccc(Cl)cc2)nc1S(=O)(=O)c1ccccc1)N1CCCC1`, 80.9%; with `O=C1Nc2cc(Cl)ccc2/C1=C/c1cccc(OCc2ccc(Br)cc2F)c1`, 28.6%.
Same read-out and setting: with `Cc1nc2c(cnn2-c2ccccc2)c(=O)n1-c1ccc(NC(=O)c2ccc(F)cc2)cc1` the figure was 80.4%.
Still for that read-out and setting: with `S=c1nc(-c2ccccc2)cc(-c2cc3ccccc3nc2Cl)[nH]1` the figure was 81.2%.
Take `Cc1ccc(C(=O)Nc2ccc(-n3c(C)nc4c(cnn4-c4ccccc4)c3=O)cc2)cc1`: the growth was 82.1%.
For `Cc1cc(C)nc(NS(=O)(=O)c2ccc(N/C(N)=N/c3nccc(-c4cccs4)n3)cc2)n1`, the growth is 100%.
The same measure, in the same setting: with `COc1ccc(CN2[C@H](C(=O)NCc3ccc(C(=O)NO)cc3)Cc3c([nH]c4ccccc34)[C@H]2C2CC2)cc1` the figure was 63.4%; with `O=C1Nc2ccc(Cl)cc2/C1=C/c1cccc(OCc2ccccc2)c1`, 44.2%.
Still for that read-out and setting: with `O=C(Cn1cc(CSc2nnc3oc4ccccc4n23)nn1)Nc1ccc(Br)cc1` the figure was 24.7%; with `CCN1CCN(c2ccc(NC(=O)Nc3ccc(-c4cc(C(=O)NC)c5ncccc5n4)cc3)cc2C(F)(F)F)CC1`, -100% (active); with `COc1ccc(-c2nc(S(=O)(=O)c3ccc(C)cc3)c(S(=O)(=O)CC(=O)N(C)Cc3ccccc3)o2)cc1`, 72.1%.
Same read-out and setting: with `COC[C@@H](CC(C)C)N=C1NC(=O)/C(=C/c2ccc3ncsc3c2)N1` the figure was 11.5%.
Take `CC(C)Sc1nc(NC2CC2)c(C#N)c(-c2ccccc2)n1`: the growth is 25.7%.
On the same count and under the same terms, with `CCOC(=O)N/C(=C1/OCCN1C)[P+](c1ccccc1)(c1ccccc1)c1ccccc1` the figure was 71.6%.
On the same count and under the same terms, with `CS(=O)(=O)Nc1ccc(-c2ccc3c(c2)ncn3-c2ccc(NC(=O)Nc3ccc(Cl)c(C(F)(F)F)c3)cc2)cc1` the figure was -89.3% (active).
The same measure, in the same setting: with `CN1CCc2c(sc3ncnc(N/N=C/c4cn(-c5ccccc5)nc4-c4ccc(Cl)cc4)c23)C1` the figure was 34.3%; with `CC1(c2ccccc2)NC(=O)N(CC(=O)Nc2ccc(C(=O)/C=C/c3ccc(Br)cc3)cc2)C1=O` (centres undefined), 56.7%.
Take `O=C(CN1CCN(c2ncnc3c2cnn3-c2ccccc2)CC1)Nc1nncs1`: the growth is 58.4%.
Same read-out and setting: with `COc1ccc(C=CC(=O)c2ccc(-n3c(C)nc4c(cnn4-c4ccccc4)c3=O)cc2)cc1` the figure was 81.8%.
In the case of `O=C(c1ccc(-n2c(=O)[nH]c3ccccc3c2=O)cc1)N1CCOCC1`, the growth is 95.5%.
